# Records with an inconclusive call do not appear. Unmarked numbers belong to inactive results. Calls come from the whole dose curve; as a rule, active = well fitted cell-killing curve with a large enough effect in the repeat runs; inconclusive = weak or mixed curves; inactive = flat fitted curve, though single readings scatter.
# Experiment: qHTS RealTime-Glo MT Cell Viability Assay in HepG2 cells - 24 hour (AID 1224867); note: nearly all actives have a fitted effect of over 50% in size
# Conditions: RealTime-Glo luminescence; series mostly up to 76.8 µM; activity change, negative = cytotoxicity: at the top concentration
# Source text: U.S. Tox21 Program National Center for Advancing Translational Sciences [NCATS] NIH Chemical Genomics Center [NCGC] U.S. Environmental Protection Agency [EPA] National Institutes of Environmental Health Sciences [NIEHS] National Toxicology Program [NTP] U.S. Food and Drug Administration [FDA] Tox21 Assay Overview: Measure of cell viability is critical in the cell-base assay. Analysis of cell viability is necessary for the characterization of cell responses to cytotoxic drugs and environmental stress. A RealTime-Glo MT Cell Viability Assay to monitor cell viability in real time of continues cell culture during 40 hours of compound treatment was used to screen Tox21 10K library compounds in HepG2 cells. The RealTime-Glo MT Cell Viability Assay is a nonlytic, homogeneous, bioluminescent method to measure cell viability in real time using a simple, plate-based method. The assay involves adding NanoLuc luciferase and a cell-permeant prosubstrate to cells in culture. Viable cells reduce the proprietary prosubstrate to generate a substrate for NanoLuc luciferase. This substrate diffuses from cells into the surrounding culture medium, where it is rapidly used by the NanoLuc Enzyme to produce a luminescent signal. The signal correlates with the number of viable cells, making the assay well suited for cytotoxicity studies.
# Tox21 Assay Protocol Summary: The mixture of HepG2 cell suspension and reagents were dispensed at 600cells/6 ul/well in 1536-well tissue culture treated black solid bottom plates using a Multidrop dispenser. After the assay plates were incubated at a 37 C/5% CO2 incubator for 5 hours, 23 nL of compounds dissolved in DMSO, positive and negative controls was transferred to the assay plate by a pintool work station. The plates were incubated at 37 C for 40 hours. The luminescence intensity were measured at 0h, 8h, 16h, 24h, 32h and 40h time points using ViewLux plate reader during compound treatment.
# % is set by controls: 0 for no effect and ±100 for the full control effect.
row,SMILES,"activity change, negative = cytotoxicity"
1,O=[N+]([O-])c1cc(Cl)c(Cl)c(Cl)c1,-1.1%
2,O=CNC(N1CCN(C(NC=O)C(Cl)(Cl)Cl)CC1)C(Cl)(Cl)Cl (stereo not given),-0.344%
3,CC(C)NCC(O)c1ccc(N)c(C#N)c1 (stereo not given),1.33% [at 35.3 µM]
4,N#CCBr,-0.934%
5,CN/C(=N\[N+](=O)[O-])NCC1CCOC1 (stereo not given),-0.907%
6,OC(c1ccc(F)cc1)(c1cncnc1)c1ccccc1Cl (stereo not given),-6.63%
7,CCOc1nc(C(Cl)(Cl)Cl)ns1,-3.28%
8,BrCCCCCCBr,0.0453%
9,CCc1cc2c(s1)-n1c(C)nnc1CN=C2c1ccccc1Cl,1.84% [at 35.3 µM]
10,CC1(C)CON(Cc2ccccc2Cl)C1=O,-2.71%
11,CCCCC(=O)Cl,-2.12%
12,O=C(CCCN1CCC(n2c(=O)[nH]c3ccccc32)CC1)c1ccc(F)cc1,-9.16% [at 35.3 µM]
13,CC1=NNC(=O)N(/N=C/c2cccnc2)C1,0.643%
14,C[C@@H]1CN(C2CCC(C#N)(c3ccc(F)cc3)CC2)CC[C@]1(C(=O)O)c1ccccc1 (stereo not given in full),-0.157% [at 35.3 µM]
15,COc1cc(OC)nc(Oc2cccc(Oc3nc(OC)cc(OC)n3)c2C(=O)O)n1,5.14%
16,CS(=O)(=O)c1cc(C(F)(F)F)ccc1C(=O)c1cnoc1C1CC1,-2.28%
17,CCOC(=O)CP(=O)(OCC)OCC,-0.174%
18,Cc1nc(N)nc(N)n1,-0.224%
19,CCOP(=O)(OCC)OP(=O)(OCC)OCC,-0.176%
20,CSc1nc(N=[N+]=[N-])nc(NC(C)C)n1,-0.599%

row,SMILES,"activity change, negative = cytotoxicity"
1,C1CCC(C2CCCCC2)CC1,-0.643%
2,CC1CN1P(=O)(N1CC1C)N1CC1C (stereo not given),3.1%
3,CC1(C(=O)Nc2ccc(O)c(Cl)c2Cl)CCCCC1,-15.1%
4,ClC(Cl)C(Cl)Cl,1.9%
5,O=[N+]([O-])c1cccc2cccnc12,-0.542%
6,CCCCc1c(C)nc(NCC)[nH]c1=O,-0.648%
7,C[C@]12CC[C@H]3[C@@H](CCC4=CC(=O)CC[C@@]43C)[C@@H]1CC[C@@H]2C(=O)O,0.0284% [at 35.3 µM]
8,CCOC(=O)/C=C(C)/C=C/C[C@@H](C)CCCC(C)C,1.75%
9,CCN(CC)c1nc(C)cc(OP(=S)(OC)OC)n1,-7.34%
10,O=C1c2ccccc2C(=O)c2ccccc21,0.705% [at 15.8 µM]
11,Oc1c(Cl)cccc1Cl,-7.91%
12,NC(=S)C(N)=S,1.85%
13,O=C(CCN1CC1)OCC(CO)(COC(=O)CCN1CC1)COC(=O)CCN1CC1,-0.105%
14,CC(CCc1ccccc1)NC(C)C(O)c1ccc(O)cc1 (stereo not given),-4.22% [at 35.3 µM]
15,CC(Oc1ccc(Oc2ncc(C(F)(F)F)cc2Cl)cc1)C(=O)O (stereo not given),-1.43%
16,Cc1nnc2n1-c1sc(CCC(=O)N3CCOCC3)cc1C(c1ccccc1Cl)=NC2,3.57% [at 35.3 µM]
17,C[C@]12CC[C@H]3[C@@H](CC=C4C[C@@H](O)CC[C@@]43C)[C@@H]1CC[C@@H]2O,4.94% [at 35.3 µM]
18,CSc1ccc(C(=O)C(C)(C)N2CCOCC2)cc1,-8.24%
19,CCCSC(=O)N(CCC)CCC,1.92%
20,c1ccc(N2CCNCC2)cc1,2.93% [at 35.3 µM]
